Only some compounds are listed: those with a hit (about 3.7% of all), similar ones and a draw of the others.
VDR inhibitor: blocks the human vitamin D receptor; AID 504847; 400,000 compounds, 0.93% hits; Potency, µM, for the others: max response, negative = inhibition, actives largely listed as inhibitors; VDR-SRC2-3 peptide fluorescence polarization, 2 h; P11473; further: potency means the concentration at half of the fitted maximal effect; on the % scale 0 is the no-effect control and ±100 the full control effect
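Signal is fluorescence polarization, reporting how far test compounds block the interaction of VDR with the SRC2-3 coregulator peptide after a 2 h room-temperature incubation.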
PI5P4K alpha inh: inhibitors of human PI5P4K alpha. PI5P4Kalpha enzyme, ADP-Glo luminescence, 60 min; hits give low values. AID 652105. 330,000 compounds, 1.2% hits. P48426. max response, %; active means max response of -50% or lower; inconclusive means between -30% and -50%; inactive means -30% or higher; further: value at the top dose of about 77 µM; on the % scale 0 is the no-effect control and ±100 the full control effect
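ADP-Glo luminescence end-point read after a 60 min room-temperature kinase reaction of PI5P4Kalpha plus substrate, initiated with ATP at 5 microM final. Buffer: 0.038 M HEPES pH 7.4, EGTA, 0.1% CHAPS, 5% DMSO.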
WRN inhibitor: blocks human WRN helicase; Potency, µM (doses to about 114 µM), inactives show at the top dose activity change, negative = inhibition, most hits filed as inhibitors; 360,000 compounds, 0.46% hits; Q14191; WRN helicase unwinding, fluorescent forked duplex, kinetic; further: potency means the concentration at half of the fitted maximal effect; on the % scale 0 is the no-effect control and ±100 the full control effect; nearly all actives have a fitted effect of over 55% in size
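Kinetic fluorescence helicase assay: unwinding of a quenched forked DNA duplex (100 nM final) with 2 mM ATP final raises red fluorescence (525/598 nm). Compounds sat 15 min at room temperature with 20 nM WRN beforehand.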
FEN1 inhibitor: human FEN1 inhibition | Recombinant FEN1 flap cleavage, fluorescence, 15 min | Potency, µM (doses to about 114 µM), for the others: at the highest dose activity change, negative = inhibition, actives largely listed as inhibitors | 390,000 compounds, 0.35% hits | AID 588795; further: potency means the concentration at half of the fitted maximal effect; on the % scale 0 is the no-effect control and ±100 the full control effect; nearly all actives have a fitted effect of over 65% in size
Target sequence (P39748 whole entry, looked up): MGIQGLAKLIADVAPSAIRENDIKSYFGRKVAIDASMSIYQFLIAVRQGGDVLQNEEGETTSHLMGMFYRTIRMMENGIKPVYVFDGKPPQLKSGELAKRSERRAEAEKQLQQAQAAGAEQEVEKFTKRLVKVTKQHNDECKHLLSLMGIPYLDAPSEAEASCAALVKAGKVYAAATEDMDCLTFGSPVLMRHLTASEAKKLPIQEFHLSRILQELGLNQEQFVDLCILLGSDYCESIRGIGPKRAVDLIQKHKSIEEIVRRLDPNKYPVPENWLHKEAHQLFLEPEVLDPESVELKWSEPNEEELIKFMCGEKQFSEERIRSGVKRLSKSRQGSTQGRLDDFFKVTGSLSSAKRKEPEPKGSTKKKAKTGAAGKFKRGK
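With each library titrated from low to high concentration, compounds met 10 nM FEN1 for 15 min at room temperature before 50 nM substrate was added; readings at 0 and 15 min fed four-parameter Hill curve fits.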
TCR activator: activators of T cell receptors; primary human leukocytes, anti-CD3, IL-2 HTRF, 48 h; Potency, µM (top dose mostly 9.22 µM), for inactives: at the top dose activation of IL-2 secretion, actives largely listed as activators; 330,000 tested, under 10 active; AID 504894; further: % of control where 0% means no effect
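HTRF read-out of IL-2 secretion: europium cryptate donor excited at 320nm, d2 acceptor emission at 665nm. Cells were primary human leukocytes incubated 48 hr with compounds and a-CD3 beads, supplying TCR signal only.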
PLK1 PBD inh: PLK1 (human) polo-box domain binding inhibition. Plk1 PBD binding of FITC phosphopeptide, fluorescence polarization. Potency, µM, inactives show max response, negative = inhibition, actives largely listed as inhibitors. 360,000 compounds, 2.8% hits; further: potency means the concentration at half of the fitted maximal effect; series mostly up to about 57 µM; on the % scale 0 is the no-effect control and ±100 the full control effect; nearly all actives have a fitted effect of over 65% in size
The depositor's hits bear a star; u = inconclusive; x = no result given; [ ] = another dose, or the depositor's remark. Unless noted, the call rests on the fitted dose curve; in most records, active means well fitted curve in the direction sought with a large enough effect; inconclusive means small, poorly fitted or top-dose-only effect, or another doubt; inactive means no such curve, though single readings can be large; an effect the other way counts as inactive or inconclusive.

SMILES	VDR inhibitor	PI5P4K alpha inh	WRN inhibitor	FEN1 inhibitor	TCR activator	PLK1 PBD inh
Cc1ccc(Cn2c(/C=C/c3ccco3)nc3ccccc32)cc1	-1.1%	-63.6*	-11.7%	-0.5%	7.6%[46.1 µM]	-2.0%
Cc1cccc(NC(=S)NC(=O)c2cc(-c3ccccc3)nc3ccccc23)c1	-8.9%	1.4	-7.3%	-13.0%	-4.3%	-9.9%
Cc1ccc(NC(=O)Cn2c(O)c(N=NS(=O)(=O)c3ccc(C)cc3)c3ccccc32)cc1	u	u	-9.0%	-10.1%	-0.9%[46.1 µM]	26.7µM*
COc1cc(OC)c(C2CC(=O)N3CN(c4ccccc4)CSC3=C2C#N)cc1OC (configuration not stated)	10µM*	x	-35.0%	-1.0%	-5.4%	26.7µM*
COC(=O)c1ccc(Cc2ccc(C(=O)OC)o2)o1	0.7%	x	3.5%[57.1 µM]	-2.6%	-2.8%	-0.8%
Cc1ccc(S(=O)(=O)N(CC(=O)NCCc2ccc(Cl)cc2)c2ccccc2C)cc1	-9.1%	x	x	u	x	x
CC(=O)c1c(C)oc2ccc(NS(=O)(=O)c3ccc(O)c(C(=O)O)c3)cc12	-17.0%	-20.7	-24.6%[57.1 µM]	-3.8%	-8.2%	-16.8%
COCCNC(=O)CSc1nc(-c2ccc(F)cc2)[nH]c1-c1ccc(Cl)cc1	-1.2%	x	x	-11.5%	x	x
O=C(/C=C/c1c[nH]c2ccccc12)c1ccccc1	-12.3%	13.3	-15.0%	-1.8%	2.7%[46.1 µM]	1.8%
CCOc1cc(/C=C2\C(=O)N(c3nc(-c4ccc(Br)cc4)cs3)N=C2c2ccccc2)ccc1O	-15.2%	-83.1*	-35.3%	50.1µM*	-2.1%	u
Cc1cc(C(=O)c2cccs2)c(N)s1	u	x	-7.1%	4.9%	1.0%	23.8µM*
Cc1ccc(C(=O)OCC(=O)NC(=O)c2cccn2C)cc1	-2.2%	x	-0.6%	-3.2%	-1.4%	-6.0%
CC(C)(C)c1n[nH]c2c1CCCC2	-16.0%	-2.1	-8.2%	-4.9%	6.0%[46.1 µM]	26.7µM*
CCc1ccc2nc(N3C(=O)C(O)=C(C(=O)c4ccco4)C3c3cccs3)sc2c1 (configuration not stated)	u	-58.7*	15.8%	-6.3%	6.6%[46.1 µM]	16.8µM*
CCOC(=O)C1=C(C)OC2(O)c3ccccc3C(=O)C12O (configuration not stated)	5.01µM*	-0.4	24.8%	6.8%	-3.9%	-19.7%
COc1cc(NC(=O)CSc2nccc(C)n2)c(C(=O)O)cc1OC	-10.0%	-5.1	1.5%	5.8%	8.3%	0.1%
CCCCCCCCCCCCCCCC(=O)C1=C(O)C(CO)OC1=O (configuration not stated)	14.1µM*	x	x	x	x	x
CN1CCCc2ccccc21	x	x	x	-13.4%	x	x
Cc1ccc(NC(=O)N/C=C/c2ccc(Cl)cc2)cc1	-5.2%	-17.0	9.9%	-6.7%	7.6%	26.7µM*
CC(C)COc1cccc(C(=O)Nc2ccc(-c3nc4ncccc4o3)cc2)c1	-21.9%	x	x	20.6%	x	x
COC(=O)c1sc(N2C(=O)C(O)=C(C(=O)c3ccc(C)o3)C2c2ccco2)nc1C (configuration not stated)	-12.1%	-17.5	u	-11.5%	-1.7%	29.9µM*
CCOc1ccccc1CN1CCN(Cc2cccc3nonc23)CC1CCO (configuration not stated)	8.6%	-1.2	-7.3%	13.3%	0.3%	-9.4%
CCC(C)C(N)C1=NC(C(=O)N[C@@H](CC(C)C)C(=O)N[C@H](CCC(=O)[O-])C(=O)N[C@H](C(=O)N[C@H]2CCCCNC(=O)[C@H](CC(N)=O)NC(=O)[C@@H](CC(=O)[O-])NC(=O)[C@H](Cc3cnc[nH]3)NC(=O)[C@@H](Cc3ccccc3)NC(=O)[C@H]([C@@H](C)CC)NC(=O)[C@@H](CCCN)NC2=O)[C@@H](C)CC)CS1.[Zn+2] (some centres not stated)	u	-3.7	-23.2%	8.91µM*	7.0%	-10.3%
COc1cccc2c1C1(O)C2CCCCCCCCCC12OCCCO2 (configuration not stated)	3.8%	-5.3	3.3%	3.7%	-3.7%	-10.6%
COc1ccc(C(=O)COC(=O)CCN2C(=O)C3C4CCC(C4)C3C2=O)cc1 (configuration not stated)	-3.4%	1.0	0.3%	0.6%	0.3%	-8.0%
CCOc1cc(C(=S)N2CCOCC2)ccc1OC	-1.3%	x	-0.6%	-19.0%	-38.8%	23.8µM*
CC(=O)c1cccc(NC(=O)c2cc(=O)c3ccccc3o2)c1	7.8%	-21.7	-1.9%	-2.9%	x	-12.4%
COc1ccc(C2=NC(C)(C)N(CC(=O)Nc3ccc(F)c(F)c3)C2=O)cc1	7.0%	x	x	-11.9%	x	x

Source: PubChem (National Center for Advancing Translational Sciences (NCATS))
